Test results reported in the supplement of paper PMC10849652.
Targets with a hit are over-represented here; the source holds about 8,800 in all. About 0.5% of all pairs of compound and target were hits. Values without a mark were called inactive.

Key:
Experiment in all cases: log2 fold change, soluble protein after heating vs DMSO (PISA); higher = thermal stabilisation; K562 lysate, 10 uM; active = over 0.2 and 3.5 SD of the protein, either way, in both replicates (recomputed)
vemurafenib = compound: CCCS(=O)(=O)Nc1ccc(F)c(C(=O)c2c[nH]c3ncc(-c4ccc(Cl)cc4)cc23)c1F [vemurafenib]
Procedure, shortened: (§1)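 The values are log-two fold changes in thermal stability compared with solvent controls and come from duplicates. They were obtained by TMTpro 16plex LC-MS/MS, with channel sums equalised, on the supernatant after 21,000xg for 90 min. That supernatant came from crude K562 extract at 1 mg/mL protein treated with 10 μM compound for 30 min, heated for 3 min across 48°C-58°C, pooled and brought to 0.5% NP-40 at 4°C.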

[1] = compound: CCCS(=O)(=O)Nc1ccc(F)c(C(=O)c2c[nH]c3ncc(Cl)cc23)c1F
Procedure, shortened: as §1

barasertib = compound: CCN(CCCOc1ccc2c(Nc3cc(CC(=O)Nc4cccc(F)c4)[nH]n3)ncnc2c1)CCOP(=O)(O)O [barasertib]
Procedure, shortened: as §1

[2] = compound: CC[C@@H]1C(=O)N(C)c2cnc(Nc3ccc(C(=O)NC4CCN(C)CC4)cc3OC)nc2N1C1CCCC1
Procedure, shortened: as §1

volasertib = compound: CC[C@@H]1C(=O)N(C)c2cnc(Nc3ccc(C(=O)N[C@H]4CC[C@H](N5CCN(CC6CC6)CC5)CC4)cc3OC)nc2N1C(C)C [volasertib]
Procedure, shortened: as §1

[3] = compound: CCn1c(C(=O)N(C2CC2)C2CC2)cc2c3c(ncn3C)c(Nc3cc(C)n(C)n3)nc21
Procedure, shortened: as §1

[4] = compound: CCn1cc(-c2ccnc3[nH]c(-c4cccc(CN(C)C)c4)cc23)c(-c2ccc(NC(=O)N(C)C)cc2)n1
Procedure, shortened: as §1

[5] = compound: CN1CCC(CNc2ccc3ncc(-c4cccc(OC(F)(F)F)c4)n3n2)CC1
Procedure, shortened: as §1

saracatinib = compound: CN1CCN(CCOc2cc(OC3CCOCC3)c3c(Nc4c(Cl)ccc5c4OCO5)ncnc3c2)CC1 [saracatinib]
Procedure, shortened: as §1

sotrastaurin = compound: CN1CCN(c2nc(C3=C(c4c[nH]c5ccccc45)C(=O)NC3=O)c3ccccc3n2)CC1 [sotrastaurin]
Procedure, shortened: as §1

Sequence of UniProt Q8WXC6 (Q8WXC6 whole entry, looked up): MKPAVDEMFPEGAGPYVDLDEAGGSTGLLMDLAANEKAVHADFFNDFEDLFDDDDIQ
Sequence of UniProt G9CGD6 (G9CGD6 whole entry, looked up): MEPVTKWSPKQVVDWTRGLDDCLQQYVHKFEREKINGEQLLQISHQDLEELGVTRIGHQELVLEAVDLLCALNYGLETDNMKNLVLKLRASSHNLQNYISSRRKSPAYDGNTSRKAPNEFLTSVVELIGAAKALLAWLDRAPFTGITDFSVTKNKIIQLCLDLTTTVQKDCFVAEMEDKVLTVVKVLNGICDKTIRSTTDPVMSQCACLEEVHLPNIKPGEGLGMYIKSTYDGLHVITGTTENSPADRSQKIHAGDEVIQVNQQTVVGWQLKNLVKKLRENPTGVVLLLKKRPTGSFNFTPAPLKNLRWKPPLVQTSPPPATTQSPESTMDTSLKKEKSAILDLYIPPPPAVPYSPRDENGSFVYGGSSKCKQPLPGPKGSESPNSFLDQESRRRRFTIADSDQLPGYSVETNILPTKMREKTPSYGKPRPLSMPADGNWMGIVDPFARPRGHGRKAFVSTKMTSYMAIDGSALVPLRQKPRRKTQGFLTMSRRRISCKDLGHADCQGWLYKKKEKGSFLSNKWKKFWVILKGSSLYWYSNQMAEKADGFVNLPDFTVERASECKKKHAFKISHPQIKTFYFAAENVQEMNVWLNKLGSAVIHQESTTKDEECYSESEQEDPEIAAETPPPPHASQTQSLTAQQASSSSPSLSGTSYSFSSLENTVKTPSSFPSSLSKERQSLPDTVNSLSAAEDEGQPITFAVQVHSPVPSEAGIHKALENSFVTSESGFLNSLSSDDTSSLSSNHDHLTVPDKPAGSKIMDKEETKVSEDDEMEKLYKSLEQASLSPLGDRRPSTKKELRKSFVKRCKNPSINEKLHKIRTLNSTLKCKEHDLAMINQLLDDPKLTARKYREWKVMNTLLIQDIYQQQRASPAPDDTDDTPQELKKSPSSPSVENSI
Sequence of UniProt O75534 (O75534 whole entry, looked up): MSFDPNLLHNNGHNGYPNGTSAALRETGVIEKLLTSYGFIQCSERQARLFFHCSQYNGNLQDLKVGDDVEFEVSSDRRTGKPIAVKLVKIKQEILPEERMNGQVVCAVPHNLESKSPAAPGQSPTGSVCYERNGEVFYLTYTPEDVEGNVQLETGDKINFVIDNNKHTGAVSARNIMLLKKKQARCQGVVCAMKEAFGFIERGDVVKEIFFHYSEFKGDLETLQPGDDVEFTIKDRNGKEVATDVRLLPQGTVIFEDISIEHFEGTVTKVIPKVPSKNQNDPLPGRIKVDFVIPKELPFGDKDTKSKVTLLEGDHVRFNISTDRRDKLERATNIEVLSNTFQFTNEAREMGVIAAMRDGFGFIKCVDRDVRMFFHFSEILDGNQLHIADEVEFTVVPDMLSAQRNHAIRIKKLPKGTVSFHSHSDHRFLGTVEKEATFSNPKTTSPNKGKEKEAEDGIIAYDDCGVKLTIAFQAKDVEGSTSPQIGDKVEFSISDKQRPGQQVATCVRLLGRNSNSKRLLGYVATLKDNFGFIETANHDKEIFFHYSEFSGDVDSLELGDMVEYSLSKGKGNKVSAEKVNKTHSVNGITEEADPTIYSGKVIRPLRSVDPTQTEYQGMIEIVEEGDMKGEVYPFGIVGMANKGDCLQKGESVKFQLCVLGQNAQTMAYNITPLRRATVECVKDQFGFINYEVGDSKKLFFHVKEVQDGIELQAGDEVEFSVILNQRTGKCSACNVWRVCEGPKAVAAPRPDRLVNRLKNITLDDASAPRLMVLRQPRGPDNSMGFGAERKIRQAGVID
Sequence of UniProt P57737 (P57737 whole entry, looked up): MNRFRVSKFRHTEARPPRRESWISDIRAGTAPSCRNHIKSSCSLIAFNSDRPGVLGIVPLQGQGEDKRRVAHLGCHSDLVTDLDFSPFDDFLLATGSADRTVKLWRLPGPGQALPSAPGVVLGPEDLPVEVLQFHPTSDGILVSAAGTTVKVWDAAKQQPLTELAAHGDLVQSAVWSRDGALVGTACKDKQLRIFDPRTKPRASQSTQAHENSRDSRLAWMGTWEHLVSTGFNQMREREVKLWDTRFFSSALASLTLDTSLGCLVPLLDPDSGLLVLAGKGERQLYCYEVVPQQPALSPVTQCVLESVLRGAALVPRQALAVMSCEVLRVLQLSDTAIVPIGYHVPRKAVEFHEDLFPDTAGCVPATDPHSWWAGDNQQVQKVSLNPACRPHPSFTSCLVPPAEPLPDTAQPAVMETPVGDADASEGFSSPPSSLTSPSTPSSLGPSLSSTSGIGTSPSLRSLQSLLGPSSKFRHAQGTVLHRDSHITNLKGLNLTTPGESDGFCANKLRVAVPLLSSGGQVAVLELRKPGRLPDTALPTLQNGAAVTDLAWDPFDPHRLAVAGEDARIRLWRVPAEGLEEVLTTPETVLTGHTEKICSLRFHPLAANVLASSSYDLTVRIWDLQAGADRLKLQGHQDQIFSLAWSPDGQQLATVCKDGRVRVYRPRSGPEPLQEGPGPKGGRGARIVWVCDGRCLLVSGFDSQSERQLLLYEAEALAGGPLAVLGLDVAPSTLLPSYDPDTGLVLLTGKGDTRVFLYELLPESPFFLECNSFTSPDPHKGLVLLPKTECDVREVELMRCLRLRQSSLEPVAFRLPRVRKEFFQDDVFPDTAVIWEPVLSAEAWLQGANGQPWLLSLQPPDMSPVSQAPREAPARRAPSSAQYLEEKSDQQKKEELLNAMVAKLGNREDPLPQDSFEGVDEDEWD
Sequence of UniProt Q6ZWL3 (Q6ZWL3 whole entry, looked up): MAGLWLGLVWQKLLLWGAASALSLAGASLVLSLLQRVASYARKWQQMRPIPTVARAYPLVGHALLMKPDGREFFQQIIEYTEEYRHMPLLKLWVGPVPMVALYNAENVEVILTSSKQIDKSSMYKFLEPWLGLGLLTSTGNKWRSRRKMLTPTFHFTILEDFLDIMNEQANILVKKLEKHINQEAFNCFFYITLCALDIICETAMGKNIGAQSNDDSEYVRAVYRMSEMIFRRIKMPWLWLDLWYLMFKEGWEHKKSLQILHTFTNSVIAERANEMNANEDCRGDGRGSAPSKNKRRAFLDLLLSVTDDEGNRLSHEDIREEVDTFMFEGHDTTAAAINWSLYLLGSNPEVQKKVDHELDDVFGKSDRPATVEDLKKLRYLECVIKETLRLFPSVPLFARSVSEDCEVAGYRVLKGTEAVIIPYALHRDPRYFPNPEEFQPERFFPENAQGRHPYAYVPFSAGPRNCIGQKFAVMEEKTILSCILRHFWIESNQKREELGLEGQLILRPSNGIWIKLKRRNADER
Sequence of UniProt Q96EP1 (Q96EP1 whole entry, looked up): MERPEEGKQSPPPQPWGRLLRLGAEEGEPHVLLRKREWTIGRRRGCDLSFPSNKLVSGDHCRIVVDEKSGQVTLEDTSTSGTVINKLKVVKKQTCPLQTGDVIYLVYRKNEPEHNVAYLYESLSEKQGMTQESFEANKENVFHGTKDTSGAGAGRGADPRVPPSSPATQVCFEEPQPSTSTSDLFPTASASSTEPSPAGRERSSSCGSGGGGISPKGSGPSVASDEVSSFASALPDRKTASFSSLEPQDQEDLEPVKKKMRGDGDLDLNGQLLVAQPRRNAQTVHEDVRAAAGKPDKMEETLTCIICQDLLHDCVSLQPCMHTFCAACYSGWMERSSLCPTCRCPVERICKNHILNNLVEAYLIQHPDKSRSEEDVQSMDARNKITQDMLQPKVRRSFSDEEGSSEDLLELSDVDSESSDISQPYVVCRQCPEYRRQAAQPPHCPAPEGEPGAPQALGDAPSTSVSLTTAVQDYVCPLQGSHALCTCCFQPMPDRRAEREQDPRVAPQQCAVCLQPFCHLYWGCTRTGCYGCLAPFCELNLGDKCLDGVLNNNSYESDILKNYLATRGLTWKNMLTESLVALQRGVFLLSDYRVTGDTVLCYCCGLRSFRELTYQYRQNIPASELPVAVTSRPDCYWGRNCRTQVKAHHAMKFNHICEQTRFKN
Sequence of UniProt Q6P3W2 (Q6P3W2 whole entry, looked up): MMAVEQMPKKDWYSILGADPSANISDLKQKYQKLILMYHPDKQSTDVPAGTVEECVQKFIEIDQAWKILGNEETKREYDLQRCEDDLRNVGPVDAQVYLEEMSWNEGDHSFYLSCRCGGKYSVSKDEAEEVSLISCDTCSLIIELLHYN
Sequence of UniProt Q6P3S1 (Q6P3S1 whole entry, looked up): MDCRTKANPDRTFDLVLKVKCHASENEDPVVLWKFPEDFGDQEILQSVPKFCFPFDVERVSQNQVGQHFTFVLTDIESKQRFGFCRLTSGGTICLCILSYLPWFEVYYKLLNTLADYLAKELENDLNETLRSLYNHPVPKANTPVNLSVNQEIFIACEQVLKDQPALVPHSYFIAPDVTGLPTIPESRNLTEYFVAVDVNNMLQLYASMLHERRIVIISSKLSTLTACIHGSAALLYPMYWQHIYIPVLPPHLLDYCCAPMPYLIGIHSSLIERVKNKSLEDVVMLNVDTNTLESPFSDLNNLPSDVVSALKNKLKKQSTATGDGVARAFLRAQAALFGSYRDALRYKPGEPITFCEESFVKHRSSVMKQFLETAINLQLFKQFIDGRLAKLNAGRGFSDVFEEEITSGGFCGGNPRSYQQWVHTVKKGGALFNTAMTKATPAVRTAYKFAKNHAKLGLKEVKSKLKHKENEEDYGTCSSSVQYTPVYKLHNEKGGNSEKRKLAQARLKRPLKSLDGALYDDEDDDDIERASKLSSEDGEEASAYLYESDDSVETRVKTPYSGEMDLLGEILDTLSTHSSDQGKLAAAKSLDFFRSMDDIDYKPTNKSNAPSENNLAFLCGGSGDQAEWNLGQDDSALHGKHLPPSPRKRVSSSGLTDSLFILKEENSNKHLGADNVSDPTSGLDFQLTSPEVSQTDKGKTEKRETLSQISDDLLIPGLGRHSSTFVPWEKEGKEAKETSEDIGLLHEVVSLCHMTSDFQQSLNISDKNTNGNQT
Sequence of UniProt Q96MX0 (Q96MX0 whole entry, looked up): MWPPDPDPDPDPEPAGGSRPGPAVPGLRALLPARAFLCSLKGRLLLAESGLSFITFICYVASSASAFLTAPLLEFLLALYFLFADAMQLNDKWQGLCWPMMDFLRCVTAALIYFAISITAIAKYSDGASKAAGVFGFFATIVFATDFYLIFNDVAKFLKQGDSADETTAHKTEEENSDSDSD

Target	log2 fold change (vemurafenib)	log2 fold change [1]	log2 fold change (barasertib)	log2 fold change [2]	log2 fold change (volasertib)	log2 fold change [3]	log2 fold change [4]	log2 fold change [5]	log2 fold change (saracatinib)	log2 fold change (sotrastaurin)
CMTM3 (UniProt Q96MX0)	0.053	-0.014	-0.04	-0.089	0.014	0.03	0.053	-0.055	0.012	-0.005
DES (UniProt P17661)	0.084	0.008	-0.001	0.045	0.058	-0.026	-0.434 (active)	0.149	0.106	-0.012
CNOT2 (UniProt Q9NZN8)	0.037	-0.026	0.065	0.029	-0.048	0.039	0.17	-0.059	-0.013	0.002
CLASP2 (UniProt O75122)	0.241	0.072	-0.015	0.021	-0.052	-0.098	-0.077	0.073		0.18
DARS (UniProt P14868)	0.02	0.021	0.021	-0.099	-0.043	0.062	0.026	-0.012	0.018	0.011
CMIP (UniProt Q8IY22)	0.009	0.023	0.04	-0.055	-0.057	0.043	-0.043	-0.054	0.014	0.017
CHEK1 (UniProt O14757)	-0.02	0.006	0.015	-0.031	-0.012	-0.012	-0.008	-0.045	-0.004	-0.014
CSNK2A1 (UniProt P68400)	-0.124	0.017	-0.025	-0.057	-0.039	0.006	-0.009	0.165	-0.028	0.019
COASY isoform 2 (UniProt Q13057)	0.076	0.017	0.011	-0.075	-0.098	0.034	-0.063	0.038	0.021	0.079
DIAPH1 (UniProt H9KV28)	0.098	-0.01	0.091	-0.049	-0.046	-0.046	-0.07	0.153		-0.001
DNM2 (UniProt P50570)	0.002	0.005	0.037	-0.024	-0.043	0.029	-0.012	0.013	0.016	0.001
CNNM2 (UniProt Q9H8M5)	0.025	0.024		0	-0.043	-0.091	-0.059	0.036	-0.039	0.091
DCTN1 isoform 4 (UniProt Q14203)	0.07	0.089		0.139	-0.019	-0.28	0.34	0.121	0.123	-0.027
CLUH, A0A494C0R8	-0.11	0.027	-0.092	0.097	-0.005	0	0.59 (active)	-0.047	0.03	0.051
DNAH5 (UniProt Q8TE73)	0.007	0.074	0.006		0.02	-0.035	-0.481 (active)	0.122	0.007	
DENND1B (UniProt Q6P3S1)	0.128	-0.036	0.01		-0.05	-0.134	0.022	-0.024	-0.018	0.04
COTL1 (UniProt Q14019)	-0.002	-0.017	-0.068	0.019	0.02	0.027	0.37 (active)	-0.076	-0.019	-0.045
CLIP1 isoform 2 (UniProt P30622)		0.112	-0.083	0.073	0.055	-0.04	-0.488	0.02	0.028	-0.026
CYP2S1 isoform 2 (UniProt Q96SQ9)	0.062	0.136		0.119	0.038	0.063			0.017	0.081
CORO7 (UniProt P57737)	-0.143			0.089		-0.025	0.321	0.165	0.166	0.137
CRLS1 (UniProt Q9UJA2)		0.063	0.014		0.005	0.017	0.022	-0.301		-0.008
CXCL14 (UniProt O95715)	0.252		0.079	0.189						
DESI2 (UniProt Q9BSY9)	0.064			0.089			0.116	-0.113		
DALRD3 (UniProt Q5D0E6)	-0.033	-0.025		-0.095	-0.041		0.003	0.144		
CYP4V2 (UniProt Q6ZWL3)		-0.021	-0.021		0.05	-0.12			-0.076	-0.17
DHX32 (UniProt Q7L7V1)	0.173			-0.026		-0.106	0.137	0.003		-0.011

Target	log2 fold change (vemurafenib)	log2 fold change [1]	log2 fold change (barasertib)	log2 fold change [2]	log2 fold change (volasertib)	log2 fold change [3]	log2 fold change [4]	log2 fold change [5]	log2 fold change (saracatinib)	log2 fold change (sotrastaurin)
DNA2 (UniProt P51530)	-0.094			-0.053		0.051	0.03	0.022	0.008	0.073
DHRS13 (UniProt Q6UX07)		0.291	0.236		-0.274	0.077			-0.031	0.095
COX7B (UniProt P24311)	0.014	-0.047		-0.01	0.004	-0.051	0.047	-0.013	-0.062	-0.028
CIC (UniProt I3L1Q4)			-0.169							
CPLX1 (UniProt O14810)	0.034	0.057		-0.026	0.029	-0.074			0.893 (active)	
DBF4 (UniProt Q9UBU7)	0.001		0.054	-0.015		0.001	-0.003	-0.245	0.001	-0.004
CSDE1 isoform 3 (UniProt O75534)		-0.014	0.05		-0.193	0.113	-0.064	-0.104		0.07
COL12A1 (UniProt Q99715)	0.239	0.178		0.194	-0.139				0.063	-0.233
DDAH1 (UniProt O94760)	0.054	0.071		0.04	0.068	0.061	-0.068	-0.051	-0.308 (active)	-0.022
DLGAP5 isoform 3 (UniProt Q15398)			0.281				-0.165	-0.03	0.165	
CSNK2A1, A0A2R8Y4D6		0.107			-0.325					
CHFR (UniProt Q96EP1)	-0.252	0.063		-0.013	0.043	0.052			0.052	0.033
COL6A3 (UniProt P12111)			0.347			0.086	0.254	-0.19	-0.039	0.031
CNK3/IPCEF1 isoform 2 (UniProt G9CGD6)	-0.062			0.056		0.078	-1.81 (active)	0.506	0.053	
DNM2 isoform 4 (UniProt P50570)		-0.001		-0.018	-0.031	-0.014	-0.153	0.021	-0.047	-0.031
COPS9 (UniProt Q8WXC6)		-0.075			0.062	-0.197				
CSNK1G3 isoform 4 (UniProt Q9Y6M4)		-0.238			0.111					
DDR1 isoform 5 (UniProt Q08345)			0.169	0.064		0.013	0.043	-0.479 (active)	-0.142	-0.019
DONSON (UniProt Q9NYP3)		0.017	-0.03		0.026	-0.036	-0.026	-0.206	0.013	0.016
DNAJC24 (UniProt Q6P3W2)	0.141	-0.038		0.017	0.027	0.002	0.196	-0.309 (active)	-0.013	-0.032
CSAD isoform 3 (UniProt Q9Y600)			0.456 (active)			0.001				-0.003
CLIP1, A0A3B3ITA2	-0.026					-0.015	-0.515	0.634 (active)		-0.021
CSRP2 (UniProt Q16527)			0.078	0.052			0.09	0.126		-0.351 (active)
CHMP4A (UniProt H0YIN6)		0.049	-0.012		0.024	-0.495	-0.274	0.158	0.201	-0.088
CSNK1A1 isoform 3 (UniProt P48729)						-0.199			-0.175	
DAPK1 isoform 3 (UniProt P53355)	0.047	-0.203			-0.138	0.022	0.138	-0.04	0.022	-0.039
